Values joined by “and” are separate entries in the source; they are usually repeats but may differ in a detail not shown here. Identical values can stand only once. A structure can be active in one record and inactive in another. Active and inactive are the calls of the source. How the source made its calls: active means hit-call score of the fitted dose curve at least 0.9, where 1 is the maximum; inactive means score below 0.9.

Assay [1] in a line: BSK_hDFCGF_Proliferation: Cell Proliferation Assessment in the BioMAP Diversity Plus: hDFCGF Assay (AID 2283059).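 Further: curves fitted for both rise and fall of signal versus DMSO baseline.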 The following applies: primary human foreskin fibroblasts. Put shortly:
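Steps: dose primary human dermal fibroblasts (foreskin); […] fix in 10% TCA; stain with 0.1% SRB; read 560 nm; fit gain or loss of signal against DMSO.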

Read-out in assay [2]: Macrophage colony-stimulating factor (MCSF), CSF1 (gene 1435)
As to the kind of experiment: BSK_hDFCGF_MCSF: BioMAP Diversity Plus: hDFCGF Assay for Macrophage colony-stimulating factor (MCSF) Biomarker Activity (AID 2283060). The following applies: primary human foreskin fibroblasts; actives raise or lower the signal. Put shortly: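 ELISA read-out of M-CSF in human dermal foreskin fibroblast cultures, 24 h after chemical dosing; gain or loss of signal fitted bidirectionally relative to DMSO baseline.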

The nature of assay [3]: BSK_hDFCGF_SRB: Viability Assessment in the BioMAP Diversity Plus: hDFCGF Assay (AID 2283061).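 Further: cells exposed to compound for 24 h before the read.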 The conditions noted are these: primary human foreskin fibroblasts. Put shortly: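 Primary human foreskin fibroblasts; 24 h post-dose; fixed 10% TCA, stained 0.1% SRB, A560 read; total protein as overt cytotoxicity measure; curves fit bidirectionally vs DMSO control.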
Read-out in assay [4]: TIMP metallopeptidase inhibitor 1 (TIMP1), TIMP1 (gene 7076)
As to the kind of experiment: BSK_hDFCGF_TIMP1: BioMAP Diversity Plus: hDFCGF Assay for TIMP metallopeptidase inhibitor 1 (TIMP1) Biomarker Activity (AID 2283062). The following applies: primary human foreskin fibroblasts; actives raise or lower the signal. Summed up:
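ELISA readout of TIMP-1 from human dermal foreskin fibroblast cultures 24 h post-dosing. Curves were fitted in both directions against DMSO baseline, with SRB total-protein staining in parallel cultures as a cytotoxicity check.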

Read-out in assay [5]: Monokine induced gamma interferon (MIG), CXCL9 (gene 4283)
As to the kind of experiment: BSK_hDFCGF_MIG: BioMAP Diversity Plus: hDFCGF Assay for Monokine induced gamma interferon (MIG) Biomarker Activity (AID 2283063). The following applies: primary human foreskin fibroblasts; actives raise or lower the signal. Summed up: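 Fibroblasts (human foreskin, primary) dosed, 24 h, MIG by ELISA; fit bidirectional vs DMSO.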

Read-out in assay [6]: Matrix Metallopeptidase 1 (MMP1), MMP1 (gene 4312)
As to the kind of experiment: BSK_hDFCGF_MMP1: BioMAP Diversity Plus: hDFCGF Assay for Matrix Metallopeptidase 1 (MMP1) Biomarker Activity (AID 2283064). The following applies: primary human foreskin fibroblasts; actives raise or lower the signal. Put shortly:
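Primary human foreskin fibroblasts in the hDFCGF system were dosed with test chemical, and MMP1 was measured by ELISA 24 h later. Values come from bidirectional curve fitting against the DMSO baseline.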

Read-out in assay [7]: Vascular cell adhesion molecule 1 (VCAM1), VCAM1 (gene 7412)
As to the kind of experiment: BSK_hDFCGF_VCAM1: BioMAP Diversity Plus: hDFCGF Assay for Vascular cell adhesion molecule 1 (VCAM1) Biomarker Activity (AID 2283065).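 On AC50: VCAM-1 protein level quantified by ELISA after 24 h chemical exposure.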 The conditions noted are these: primary human foreskin fibroblasts; actives raise or lower the signal. Put shortly: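 ELISA read-out of VCAM-1 on human skin fibroblasts, 24 h post-dose; gain or loss of signal fitted bidirectionally against DMSO baseline.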

Read-out in assay [8]: Plasminogen activator inhibitor-1 (PAI1), SERPINE1 (gene 5054)
As to the kind of experiment: BSK_hDFCGF_PAI1: BioMAP Diversity Plus: hDFCGF Assay for Plasminogen activator inhibitor-1 (PAI1) Biomarker Activity (AID 2283066). The following applies: primary human foreskin fibroblasts; actives raise or lower the signal. Put shortly: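 Primary dermal fibroblasts (human foreskin), hDFCGF system; compound 24 h; PAI-1 by ELISA; bidirectional fit vs DMSO control.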

Read-out in assay [9]: Intercellular Adhesion Molecule 1 (ICAM1), ICAM1 (gene 3383)
As to the kind of experiment: BSK_KF3CT_ICAM1: BioMAP Diversity Plus: KF3CT Assay for Intercellular Adhesion Molecule 1 (ICAM1) Biomarker Activity (AID 2283067). The conditions noted are these: primary human keratinocytes with fibroblasts; actives raise or lower the signal. Put shortly: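 ELISA readout of ICAM-1; KF3CT human skin co-culture (keratinocytes + foreskin fibroblasts), 24 h post-dose; gain/loss fit vs DMSO baseline.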

Read-out in assay [10]: Interferon-gamma inducible Protein 10 (IP10), CXCL10 (gene 3627)
As to the kind of experiment: BSK_KF3CT_IP10: BioMAP Diversity Plus: KF3CT Assay for Interferon-gamma inducible Protein 10 (IP10) Biomarker Activity (AID 2283068). The conditions noted are these: primary human keratinocytes with fibroblasts; actives raise or lower the signal. Put shortly: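 KF3CT co-culture (keratinocytes + foreskin fibroblasts), 24 h compound, IP-10 by ELISA; bidirectional fit vs DMSO baseline.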

`CCON=C(CC)C1=C(O)CC(c2c(C)cc(C)cc2C)CC1=O` (centres undefined): the outcome in assay [1], in assay [2], in assay [3], in assay [4], in [5] and in assay [6] was inactive. Besides, the result in assay [7], in [8], in assay [9] and in assay [10] was inactive.
Consider `CCNc1nc(Cl)nc(NC(C)C)n1`, for which the outcome in assay [1], in [2], in [3], in assay [4], in assay [5] and in assay [6] was inactive. The result in assay [7], in assay [8] and in assay [9] was inactive. Besides, the concentration at half-maximal activity (AC50) in assay [10] is 0.148 µM (active).
Take `CON(C)C(=O)Nc1ccc(Cl)c(Cl)c1`: the result in assay [1], in assay [2], in assay [3], in [4], in [5] and in [6] was inactive. Also, the outcome in assay [7], in [8], in assay [9] and in assay [10] was inactive.
With `C#CCOS(=O)OC1CCCCC1Oc1ccc(C(C)(C)C)cc1` (centres undefined), the AC50 is 2.73 µM (active) in assay [1]; 4.84 µM (active) in [2]; 3.73 µM (active) in assay [3]; 5.66 µM (active) in assay [4]; 13 µM (active) in assay [5]; 10 µM (active) in [6]. Moreover, the figures for the AC50 in [7], in assay [8] and in assay [10] were 3.65 µM (active), 5.14 µM (active) and 12.8 µM (active), respectively. Further, the outcome in assay [9] was inactive.
Take `COc1nc(C)nc(NC(=O)NS(=O)(=O)c2ccccc2CCC(F)(F)F)n1`: the outcome in [1], in [2], in assay [3], in assay [4], in assay [5] and in [6] was inactive. In addition, the outcome in assay [7], in assay [8], in [9] and in assay [10] was inactive. Also, in assay [6], the AC50 was 0.439 µM (active).
Regarding `CO/C=C(/C(=O)OC)c1ccccc1Oc1cc(Oc2ccccc2C#N)ncn1`, the AC50 in [1] was 30.2 µM (active) and 34.3 µM (active) and 25.5 µM (active). For the same molecule, the outcome in [1], in assay [2], in assay [3], in assay [4], in [5] and in assay [6] was inactive. Further, the result in [7], in assay [8], in assay [9] and in assay [10] was inactive.
Take `COC(=O)C=C(C)OP(=O)(OC)OC`: the result in [1], in [3], in [5], in assay [6], in assay [7] and in assay [8] was inactive. Moreover, the result in assay [9] and in [10] was inactive. For the same molecule, the values for the concentration at half-maximal activity (AC50) in assay [2] and in [4] were 0.157 µM (active) and 0.273 µM (active), respectively.
`Oc1ccccc1-c1ccccc1`: the outcome in assay [1], in [2], in assay [3], in [4], in assay [5] and in [6] was inactive. Further, the outcome in [7], in assay [8], in assay [9] and in assay [10] was inactive.
On to `CCCCOC(=O)c1ccccc1C(=O)OCCCC`, for which the result in assay [1], in assay [2], in assay [3], in assay [4], in assay [5] and in [6] was inactive. Besides, the outcome in [7], in assay [8], in [9] and in assay [10] was inactive. The AC50 was 12 µM (active) in [2] and 14 µM (active) in assay [7].
For the molecule `Cc1c(F)c(F)c(COC(=O)C2C(/C=C(\Cl)C(F)(F)F)C2(C)C)c(F)c1F` (centres undefined), the half-maximal activity concentration (AC50) is 10.8 µM (active) in assay [1], 3.03 µM (active) in assay [2] and 1.22 µM (active) in [6]. In addition, the result in assay [3], in [4], in assay [5], in assay [7], in assay [8] and in assay [9] was inactive. In addition, in [10], the outcome was inactive.
Consider `CCOC(=O)C(Cl)Cc1cc(-n2nc(C)n(C(F)F)c2=O)c(F)cc1Cl` (centres undefined), for which the result in [1], in [2], in assay [3], in [4], in [5] and in assay [6] was inactive. For the same molecule, the outcome in assay [7], in assay [8], in [9] and in assay [10] was inactive.
As for `CCOC(=O)CC(SP(=S)(OC)OC)C(=O)OCC` (centres undefined), the result in [1], in [2], in assay [3], in assay [4], in assay [5] and in assay [6] was inactive. The result in assay [7], in assay [8], in assay [9] and in assay [10] was inactive.
As for `CC(Oc1ccc(Cl)cc1Cl)C(=O)O` (centres undefined), the outcome in assay [1], in assay [2], in [3], in [4], in assay [5] and in [6] was inactive. Also, the outcome in assay [7], in [8], in assay [9] and in assay [10] was inactive.

By AC50 is commonly meant the concentration giving half of the maximal activity seen.

The record behind these values is PubChem BioAssay (EPA / NIEHS).
